PubChem BioAssay (EPA / NIEHS)
The source made the active and inactive calls. Rule for the calls: active = hit-call score of the fitted dose curve at least 0.9, where 1 is the maximum; inactive = score below 0.9.

What follows are molecules tested on Pselectin, SELP (gene 6403) (assay: BSK_4H_Pselectin: BioMAP Diversity Plus: 4H Assay for Pselectin Biomarker Activity (AID 2283026)). Settings: primary human endothelial cells (HUVEC); actives raise or lower the signal.
Protocol: BSK_4H is a cell-based, multiplexed-readout assay that uses umbilical vein endothelium, a human vascular primary cell, with measurements taken at 24 hours after chemical dosing in a 96-well plate.BSK_4H_Pselectin is an assay component measured in the BSK_4H assay. It measures P-Selectin antibody related to regulation of gene expression using ELISA technology.Data from the assay component BSK_4H_Pselectin was analyzed into 1 assay endpoint. This assay endpoint, BSK_4H_Pselectin, was analyzed with bidirectional fitting relative to DMSO as the negative control and baseline of activity. Using a type of binding reporter, gain or loss-of-signal activity can be used to understand changes in the signaling as they relate to the gene SELP. Furthermore, this assay endpoint can be referred to as a primary readout, because this assay has produced multiple assay endpoints where this one serves a signaling function. To generalize the intended target to other relatable targets, this assay endpoint is annotated to the cell adhesion molecules intended target family, where the subfamily is selectins.
The levels of cell surface (or secreted, indicated by the prefix "s") biomarker endpoints were measured by ELISA. Overt cytotoxicity to cells in confluent adherent cultures (all systems other than the BT system) was assessed by measuring total protein levels using sulforhodamine B (SRB) staining in parallel cultures at the time of biomarker measurements, indicated as SRB endpoints. For proliferation assays for adherent cell types, individual cell types are cultured at sub-confluence and relative cell numbers quantified by SRB staining at time points optimized for each system (48 h: 3C and CASM3C systems; 72 h: BT and HDF3CGF systems; 96 h: SAg system). SRB was performed by staining cells with 0.1% SRB after fixation with 10% TCA and reading wells at 560 nm.Viability and proliferation of PBMC (T cells) was quantified by Alamar Blue reduction for the SAg and BT systems. For PBMC viability (referred to as PBMC Cytotoxicity within the assay endpoint names), cells were plated (75,000/well in a 96-well plate) and then chemical samples added for 1 h before addition of activators, SEB and TSST-1 (20 ng/mL final concentration each). Cells were incubated for 90 h. Then, Alamar Blue (20 uL/well) (Invitrogen, Cat DAL1100) was added for 6 h, and the plates were read with a fluorescence microplate reader at 546/580 nm (excitation/emission). For PBMC proliferation, cells were plated and activated as above but incubated for only 16 h prior to addition of Alamar Blue. Plates were read after 6 h.

| Structure (SMILES) | outcome | AC50 |
| --- | --- | --- |
| CCc1cccc(CC)c1N | inactive |  |
| Cc1nccn1-c1ccc(Sc2cccc(C3(C(N)=O)CCOCC3)c2)cc1 | inactive |  |
| O=C(Cl)C(F)(F)C(F)(F)C(F)(F)C(=O)Cl | inactive |  |
| OC(CCl)CCl | inactive |  |
| CCCCOC(=O)c1ccccc1 | inactive |  |
| NC(=O)N1c2ccccc2C=Cc2ccccc21 | inactive |  |
| COc1cc(C(C)C)c2c(c1)S(=O)(=O)N(COc1cc(=O)n3cccc(OCCN4CCCCC4)c3n1)C2=O |  | 5 µM (active) |
| c1ccc2cc3ccccc3cc2c1 | inactive |  |
| CCCCN1C(=O)[C@@H]([C@H](O)C2CCCCC2)NC(=O)C12CCN(Cc1ccc(Oc3ccc(C(=O)O)cc3)cc1)CC2 | inactive |  |
| CCc1ccc(O)c(C(C)(C)C)c1 |  | 32 µM (active) |
| C[C@@H](Oc1ccc(CNC(=O)c2cccnc2Oc2ccc3c(c2)OCO3)c(F)c1)C(=O)O | inactive |  |
| CC(C)CCCCCCOC(=O)C1CCCCC1C(=O)OCCCCCCC(C)C (stereo not given) | inactive |  |
| FC(F)(F)C(F)(F)C(F)(F)C(F)(F)C(F)(F)C(F)(F)I | inactive |  |
| c1ccc2c(c1)-c1cccc3c1c-2cc1ccccc13 | inactive |  |
| O=S1(=O)CCCO1 | inactive |  |
| c1ccc(C(O[C@@H]2CCCN(CCc3ccc4c(c3)OCO4)C2)c2ccccc2)cc1 | inactive |  |
| COCc1nnc(-c2ccc[n+]([O-])c2)n1-c1c(Cl)c(Cl)cc2[nH]c(=O)c(=O)[nH]c12 | inactive |  |
| CCCCCOC(C)=O | inactive |  |
| O=C(O)c1ccc2c(c1)nc(C(=O)NC1CCN(C3CC3)CC1)n2Cc1cc(-c2ccc(Cl)s2)on1 |  | 0.952 µM (active) |
| OC[C@H]1O[C@@](CO)(O[C@H]2O[C@H](CO)[C@@H](O)[C@H](O)[C@H]2O)[C@@H](O)[C@@H]1O | inactive |  |

| Structure (SMILES) | outcome | AC50 |
| --- | --- | --- |
| FC(F)=C(F)C(F)(F)C(F)(F)C(F)(F)C(F)(F)C(F)(F)C(F)(F)F | inactive |  |
| FC(F)C(F)(F)COCC1CO1 (stereo not given) | inactive |  |
| CCn1nc(C)c2c1C(=O)NCC(c1ccc(O)cc1)=N2 | inactive |  |
| CC(C)C(=O)Nc1ccc([N+](=O)[O-])c(C(F)(F)F)c1 | inactive |  |
| O=S(=O)(O)CCC(F)(F)C(F)(F)C(F)(F)C(F)(F)C(F)(F)C(F)(F)F | inactive |  |
| C[Si](C)(C)C(F)(F)C(F)(F)C(F)(F)F | inactive |  |
| c1ccc2ncccc2c1 | inactive |  |
| CCCOc1ccc(S(=O)(=O)N2CCN(CC)CC2)cc1-c1nc2c(CC)n(Cc3ccccn3)nc2c(=O)[nH]1 | inactive |  |
| C=CN1CCCC1=O | inactive |  |
| OCCOCCOCCO | inactive |  |
| CCCC(CCC)C(=O)O | inactive |  |
| CNC(C)=O | inactive |  |
| NC(N)=O | inactive |  |
| NC(=O)NN=Cc1ccc([N+](=O)[O-])o1 | inactive |  |
| FC(F)(F)COC(OCC(F)(F)F)OCC(F)(F)F | inactive |  |
| NNC(=O)c1ccncc1 | inactive |  |
| O=C(O)c1cccc(C(=O)O)c1 | inactive |  |
| OCC(CO)(CO)CO | inactive |  |
| CC(C)CC(C)O (stereo not given) | inactive |  |
| CCCCCCOC(=O)CC(CC(=O)OCCCCCC)(OC(=O)CCC)C(=O)OCCCCCC | inactive |  |
